Screening data: PubChem, National Center for Advancing Translational Sciences (NCATS)
Pf growth 48h: inhibits P. falciparum growth in the first generation, 48 h; Potency, µM (top dose mostly 28.7 µM), for inactives: at the highest dose activity change, negative = inhibition, actives largely listed as inhibitors; P. falciparum luciferase growth in erythrocytes, 48 h; 5.9% of 310,000 active; AID 504832; further: potency means the concentration at half of the fitted maximal effect
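Luciferase-expressing parasites in RBCs, 2% Hct / 0.1% parasitemia final; RPMI 1640 + 0.5% Albumax; 37 C, 5% CO2, one generation; luminescence read-out, lower signal = inhibition.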
Sm TGR block: blocks Schistosoma mansoni thioredoxin glutathione reductase; purified TGR, DTNB reduction, TNB absorbance 405 nm; 3% of 360,000 active; AID 485364; Q962Y6; Potency, µM (highest dose often 114 µM), for inactives: top-dose activity change, negative = inhibition, most hits filed as inhibitors; further: potency means the concentration at half of the fitted maximal effect; nearly all actives have a fitted effect of over 60% in size
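First, TGR (20 nM dispensed) and NADPH were mixed with compound. Second, a 15 min room-temperature incubation followed. Third, further NADPH and then DTNB were added to start the reaction. Finally, TNB absorbance was monitored kinetically.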
HCMV antiviral: blocks human cytomegalovirus replication; AID 1259415; HFF cells, HCMV-luciferase reporter, 72 h; active compounds read low; 4.5% of 410,000 active; activity change, negative = inhibition, % at 57.5 µM; in the data active means activity change below about -60%; inconclusive means no clear call, values can overlap the other calls; inactive means above about -39%
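Inhibition of viral replication was scored as loss of reporter luminescence in HFFs infected with HCMV-luciferase (MOI 1 PFU/cell) for 72 h; compounds tested at 2 doses, normalized to buffer and Salinomycin controls.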
Giardia FBPA inh: blocks Giardia fructose-bisphosphate aldolase activity | A8B2U2 | purified Giardia FBPA | Potency, µM (titrated, usually from 59.6 µM), for inactives: at the highest dose activity, negative = inhibition, most hits filed as inhibitors | 0.71% of 290,000 active | AID 2451; further: potency means the concentration at half of the fitted maximal effect; nearly all actives have a fitted effect of over 55% in size
Target sequence (A8B2U2 whole entry, looked up): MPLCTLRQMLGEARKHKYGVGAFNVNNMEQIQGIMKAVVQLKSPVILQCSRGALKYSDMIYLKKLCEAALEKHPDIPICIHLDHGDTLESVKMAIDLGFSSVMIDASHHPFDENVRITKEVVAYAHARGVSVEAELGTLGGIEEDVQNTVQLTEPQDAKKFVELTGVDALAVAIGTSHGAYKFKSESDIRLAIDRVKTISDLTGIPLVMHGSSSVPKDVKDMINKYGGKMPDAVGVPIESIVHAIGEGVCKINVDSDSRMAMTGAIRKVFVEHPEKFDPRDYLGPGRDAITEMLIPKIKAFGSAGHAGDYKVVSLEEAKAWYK
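40 nM FBPA preincubated 10 min at RT with compound (up to 57.5 uM final), then substrate plus GAPDH/TPI/NAD/arsenate coupling and diaphorase/resazurin added. Fluorescence read after 20 min at RT, 525/598 nm.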
Pf growth 96h: P. falciparum growth inhibition at 96 hour, primary screen for plastid delayed-death inhibitors; P. falciparum luciferase reporter growth, 96 h; Potency, µM (series often up to 28.7 µM), for inactives: at the top dose activity change, negative = inhibition, usual class: inhibitors; 6.9% of 320,000 active; AID 504834; further: potency means the concentration at half of the fitted maximal effect
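Luminescence readout: decreased luciferase signal marks inhibited growth of reporter-expressing P. falciparum in infected red cells (2% hematocrit, 0.05% parasitemia final), exposed to compound two generations (96 h, 37 C, 5% CO2).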
Active calls of the source: *; i = inactive; u = inconclusive; x = not tested or not shown; ! = not active in a repeat; [ ] = another dose, or the depositor's remark. Sampled rows, rich in hits. Any-hit rate of the full collection: about 14%. Unless noted, the call rests on the fitted dose curve; in most records, active means well fitted curve in the direction sought with a large enough effect; inconclusive means small, poorly fitted or top-dose-only effect, or another doubt; inactive means no such curve, though single readings can be large; an effect the other way counts as inactive or inconclusive. On the % scale 0 is the no-effect control and ±100 the full control effect.

SMILES | Pf growth 48h | Sm TGR block | HCMV antiviral | Giardia FBPA inh | Pf growth 96h
CC1(Cc2ccccc2OC(F)(F)F)C(=O)Nc2ccc(OC(F)(F)F)cc21 (centres undefined) | x | x | -76* | x | x
CC(C)CC(NC(=O)/C(=C\c1ccco1)NC(=O)c1ccco1)C(=O)O (centres undefined) | 15% | 35µM* | 4 | -12% | u
CCOc1ccc2oc(C(=O)NCc3ccccc3CN3CCCC3)c(C)c2c1 | 9.3µM* | 2% | -9 | x | 9.3µM*
O=C(c1ccc(CS(=O)c2ccccc2Cl)o1)N1CCN(c2ccccn2)CC1 (centres undefined) | -9% | -14% | u | x | u
CC(=O)/C=N/Nc1ccccc1 | -18% | -30% | 20 | 0% | 67%
CC1CCN(CCCNC(=O)c2ccc3c(Cl)c4c(nc3c2)CCCC4)CC1 | 13µM* | u | u | 7% | u
CCOc1ccccc1-c1ccc(C(=O)O)s1 | x | x | x | 20%[89.2 µM] | x
COc1ccc(OC)c(N(CC(=O)NCCc2ccc(OC)c(OC)c2)S(=O)(=O)c2ccccc2)c1 | u | -3% | -27 | x | 26%
NNC(=O)Nc1cccc(C(F)(F)F)c1 | 15% | 20% | 16 | -7% | u
Cc1ccc(NC(=O)C2(N(C(=O)Cn3nnnc3N)c3ccc(C)cc3)CCCCC2)cc1 | 15% | -15% | -14 | -4% | 13µM*
COc1ccc(Cl)cc1NC(=O)C(C)n1nnc2sc3c(c2c1=O)CCCC3 (centres undefined) | x | -4% | -15 | x | x
CC1=CC(=C(C#N)C#N)C=C(C)N1Cc1ccc(Cl)cc1 | 2.1µM* | 3% | -18 | 8% | -89%
COc1ccc(NC(=O)c2ocnc2C)cc1OC | 35% | 2% | 31 | 4% | 40%
CC1=C(C#N)C(/C=N/OCc2ccc(F)cc2Cl)CC(=O)N1 (centres undefined) | i | 6% | -80* | 3% | -17%
COc1ccc(C(C)C)cc1S(=O)(=O)N1CCN(C)CC1 | x | -9% | -9 | -1% | 12µM*
COc1ccc(N2CCN(C(=O)Cn3cnc4nc5c(cc4c3=O)CCCC5)CC2)cc1 | x | 0% | -18 | x | x
O=C(Nc1ccccc1F)c1nc(S(=O)(=O)Cc2ccccc2F)ncc1Cl | x | 2.8µM* | -109* | x | x
O=C1c2ccccc2C(=O)N1CCC(c1ccc(F)cc1)c1ccco1 (centres undefined) | u | 40µM* | 81 | 1% | 35%
Cc1ccc(C(=O)COC(=O)C(CC(C)C)NC(=O)C2CCC(C)CC2)cc1 (centres undefined) | x | -2% | 10 | x | x
COc1cc(OC)c2c(c1C(CCN1CCCC(C)C1)c1ccc(N(C)C)cc1)OC(=O)CC2c1ccc(N(C)C)cc1 (centres undefined) | x | x | x | -5% | x
CC(C)(C)C1CCC(=NNC(=S)NCc2ccccc2)CC1 (centres undefined) | u | -15% | -62* | -20% | u
O=P(O)(O)C(O)(Cn1ccnc1)P(=O)(O)O | 5% | x | x | 1% | 2%
Cc1ccc(-n2c(-c3ccccc3)c[n+]3c2CCc2ccccc2-3)c(C)c1 | 0.93µM* | 3% | -97* | 11% | 0%
COc1ccc(CC(=O)n2[nH]c(=O)ccc2=O)cc1OC | 10% | 0.56µM* | 45 | u | 23%
CCN(C1CCCCC1)S(=O)(=O)c1ccc(S(=O)(=O)N2CCN(CCC#N)CC2)cc1 | u | 7% | -11 | 2% | 6.6µM*
SMILES | Pf growth 48h | Sm TGR block | HCMV antiviral | Giardia FBPA inh | Pf growth 96h
COc1cc(-c2cc(NC(C)=O)c3ncc(-c4ccc(C(C)=O)cc4)n3c2)cc(OC)c1OC | x | x | 32 | x | x
Cc1ccc(Cc2c(-c3ccc(Cl)cc3)nc3c(Cl)cc(C(F)(F)F)cn23)cc1 | x | x | 8 | x | x
COc1ccc(Nc2ccc3cc(S(=O)(=O)N4CCCC4)ccc3n2)cc1Cl | x | 9% | -34 | x | x
COc1ccc(S(=O)(=O)Nc2cccnc2)cc1 | u | 4% | -19 | 8% | 33%
Cc1cc(C)c2c(=O)[nH][nH]c2n1 | x | x | 1 | x | x
COc1cccc(Cl)c1NC(=O)N1CCN(c2cc(C)nc3ccccc23)CC1 | u | 11% | -80* | 5% | u
CCOc1ccc(-c2cc(C)[n+](CCN3CCOCC3)c(-c3ccc(OCC)cc3)c2)cc1 | 0.66µM* | 6% | -82* | -1% | 0.37µM*
CC(C)CC(=O)NC(=S)Nc1ccc(NC(=O)c2ccco2)cc1 | u | u | u | -4% | 6.6µM*
O=C(Cc1ccc(N2CCNC2=O)cc1)N1CCCC(Nc2ccc(F)c(F)c2)C1 (centres undefined) | u | 4% | -61* | x | u
O=S1(=O)c2ccccc2N(Cc2ccccc2)c2ccccc21 | x | -2% | 10 | x | x
O=C(OCC1OC2OC3(CCCCC3)OC2C2OC3(CCCCC3)OC12)c1ccccc1 (centres undefined) | u | -3% | -14 | 4% | u
COc1cccc(C#Cc2c(C=O)n(C)c3ccccc23)c1 | 13µM* | -5% | 6 | x | u
CCSc1nc2n(n1)C(c1ccc(C(=O)O)cc1)C(C(=O)Nc1ccccc1C)=C(C)N2 (centres undefined) | x | 7% | 10 | x | x
Cc1ccc2c(c1)cc1c(=O)n(Cc3ccccc3Cl)nc(C)n12 | x | 9% | -4 | x | x
O=C1CSC(=S)N1/N=C/c1cc(Br)ccc1O | -7% | 7.9µM* | x | 17% | -4%
CCOc1ccc(C2C(C(=O)c3ccc(C)o3)=C(O)C(=O)N2c2nc(C)c(C(=O)OC)s2)cc1 (centres undefined) | 49% | 45µM* | -26 | -23% | 30%
Cc1sc(NC(=O)C2=COCCO2)nc1-c1ccc(F)cc1 | u | -10% | -21 | x | u
CCCn1c(-c2ccc(F)cc2)nc2c(NC3CC4CCC(C3)N4C)nc(C)nc21 (centres undefined) | x | x | x | 2% | x
COc1ccc(/C=C/C(=O)Nc2ccccc2Cl)cc1S(=O)(=O)N1CCOCC1 | 10µM* | -1% | -23 | 0% | 10µM*
CCC(C)NC(=O)c1ccc2nc(-c3ccc(OC)c(OC)c3)c(-c3ccc(OC)c(OC)c3)nc2c1 (centres undefined) | 2.9µM* | 11% | 35 | -1% | 13µM*
Cc1nc2scc(C)n2c(=O)c1S(=O)(=O)Nc1ccc(N2CCN(S(C)(=O)=O)CC2)cc1 | -25% | 5% | -83*! | -3% | -2%
O=S(=O)(CCc1ccccc1)c1nnnn1-c1ccccc1 | x | x | x | 2% | x
Cc1ccccc1Cn1c(=N)n(CC(=O)c2ccco2)c2ccccc21 | u | u | -13 | 0% | 15µM*
CC1(C)C(N(O)C(=O)Nc2ccc(Cl)cc2)N(c2ccc(Cl)cc2)C(=O)N1CC(=O)NN (centres undefined) | x | -16% | -26 | -3% | 10µM*
COc1cc2cc(C)c(SCC(=O)N3CCN(C(=O)c4ccco4)CC3)nc2cc1OC | u | 18µM* | -9 | -3% | u
N#Cc1ccc(-c2ccc(Cl)cc2)nc1SCC(=O)c1cccc(Cl)c1 | 33% | -7% | -61* | 1% | x
